Measured values taken from PubChem BioAssay (NCI).
This is part of a sample that, as a whole, favours compounds with a hit. Of some 83,000 tested, about 20% had one in any assay.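 Cells were grown in 96-well plates and exposed to the test compound at a single concentration for 48 hours; results are reported as percent growth, with values below 10 considered active.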 Unmarked numbers belong to inactive results. Activity calls are given as the source filed them.

System: MDA-MB-468 breast
Assay: NCI-60 one-dose screen, 48 h (100 = growth as untreated, 0 = no growth, -100 = all killed)
Details: 10 µM unless noted

| SMILES | growth |
| --- | --- |
| CC(=O)C1=C(C)NC(NN)=NC1c1cccc(Cl)c1 (stereo not given) | 105% |
| Nc1ccc(Cl)cn1 | 102% |
| Cc1cccc(C)c1NC(=O)CN(CC(C)C)CC(O)COc1ccccc1 (stereo not given) | 94.5% |
| Cc1cn(C)cn1 | 112% |
| CC[C@]1(O)CC2CN(CCc3c([nH]c4ccccc34)[C@@](C(=O)OC)(c3cc4c(cc3OC)N(C=O)[C@H]3[C@@](O)(C(=O)OC)[C@H](OC(C)=O)[C@]5(CC)C=CCN6CC[C@]43[C@@H]65)C2)C1 (stereo not given in full) | 10.4% |
| CC(C)(C)CC(C)(C)NCc1cc(C(C)(C)C)cc(CNC(C)(C)CC(C)(C)C)c1O | 36.2% |
| O=C(O)c1ccc(N=CC(=O)c2ccc(-c3ccccc3)cc2)cc1 | 83.5% |
| CCCCCc1ccc(S(=O)(=O)N(C(C)=O)c2cccc(-c3csc(N(CCN4CCN(C)CC4)C(C)=O)n3)c2)cc1 | -10.9% (active) |
| CS(=O)(=O)c1ccc(-c2nn(-c3ccccc3)cc2/C=C/C(=O)c2ccc(Br)cc2)cc1 | 91.4% |
| CC(C)(C)OC(=O)CC(S(=O)(=O)c1ccccc1)S(=O)(=O)c1ccccc1 | -23.7% (active) |
| COc1cc(-c2nn(-c3cccc(NC(=O)NCCNC(=O)c4ccccc4)c3)cc2-c2ccncc2)ccc1Cl | 12.1% |
| Cn1c(=O)c2[nH]c(Cc3ccc4c(c3)OCO4)nc2n(C)c1=O | 106% |
| COc1cc(OC)c(/C=C/S(=O)(=O)Cc2ccc(OC)c(NCC(=O)NO)c2)c(OC)c1 | 39.5% |
| O=C(NCc1ccc(Cn2c(=O)sn(-c3ccccc3)c2=O)cc1)OCc1ccc2cccc(O)c2n1 | -73.3% (active) |
| COc1cc(/C=C2\COc3ccc(-c4ccccc4)cc3C2=O)cc(OC)c1 | 69.3% |
| C/C(=N/Nc1nc(N/N=C(/C)c2ccc([N+](=O)[O-])cc2)nc(N2CCOCC2)n1)c1ccc([N+](=O)[O-])cc1 | 79.7% |
| O=C1c2cc3c(cc2-c2c1c1cc(Cl)c(Cl)cc1c(=O)n2CCCn1ccnc1)OCO3 | -38.5% (active) |
| C[n+]1cc2cc(C(N)=O)[nH]c3c(=N)c(Cl)c(N)c1c23 | 53.3% |
| Cc1ccc(S(=O)(=O)O)c(C)c1 | 107% |
| COc1cccc2ccc(CC(O)(c3ccccc3)c3ccccc3)nc12 | 46.7% |

| SMILES | growth |
| --- | --- |
| CC(C)(C)CC(C)(C)c1ccc(O)c(Cc2ccc(Cl)cc2Cl)c1 | -88.6% (active) |
| CC(C)(C)c1ccc(OCCCCCCN2CCNCC2)cc1 | 10.6% |
| CCSc1ccc([C@@H]2[C@@H](O)C(=O)N2c2cc(OC)c(OC)c(OC)c2)cc1 | 40.2% |
| COc1ccc(Cc2nn(CC(=O)N/N=C/c3ccc(Cl)cc3)c(=O)c3c(C)noc23)cc1 | 80.4% |
| COc1ccc2[nH]cc(-c3nc(-c4c[nH]c5ccncc45)cs3)c2c1 | -33.9% (active) |
| COc1cccc(-c2nc3sccn3c2-c2ccnc(NCCCNS(=O)(=O)c3ccccc3)n2)c1 | 52% |
| O=S(=O)(Nc1ccc(I)cc1Cl)c1ccc(-c2cnc(C3CC3)o2)cc1 | 20.1% |
| Cc1ccsc1C(=O)CC(=O)C(F)(F)C(F)(F)C(F)(F)F | 112% |
| Cc1c(C(=O)N[C@@H](Cc2ccccc2)C(=O)C(=O)NCCc2ccccc2)[nH]c2ccccc2c1=O | 110% |
| CC1=NN(c2nc(SCC(=O)Nc3nc4ccc(C)cc4s3)nc(-c3ccccc3)c2C#N)C(=O)C1 | 111% |
| O=c1c2cc(-c3ccc(F)cc3F)ccc2n(O)c(=O)n1-c1cccc(C(F)(F)F)c1 | -0.858% (active) |
| O=[N+]([O-])c1ccc(SSc2ccc([N+](=O)[O-])cc2Cl)c(Cl)c1 | 74.6% |
| COc1cc2c(c(OC)c1OC)-c1ccc(NCc3ccccc3)c(=O)cc1[C@@H](NC(C)=O)CC2 | 17.3% |
| COc1cc(C2CC(c3cccc(Br)c3)=NN2C(C)=O)cc(OC)c1OC (stereo not given) | 24.1% |
| Cc1ccc2c(c1)sc(-c1ccc(N(C)C)cc1)[n+]2C | -11.3% (active) |
| N#C/C(=C\c1ccc(Br)cc1)n1nnc2ccc(F)cc21 | -9.09% (active) |
| NC1CCC(Nc2nc(NCc3ccc(-c4ccccc4O)nc3)c3ncn(C4CCCC4)c3n2)CC1 (stereo not given) | -73.7% (active) |
| CCCCCCCCCCOC(C)=O | 110% |
| Cc1cccc([N+](=O)[O-])c1Cl | 92.4% |
| CN1CCN(Cc2ccc(NC(=O)c3cncc(C#Cc4cnc5ccc(O[C@@H]6CCOC6)nn45)c3)cc2C(F)(F)F)CC1 | -72.6% (active) |
